In PubChem BioAssay (NCI):
The panel holds about 83,000 compounds, 20% with a hit somewhere; the sample as a whole holds those more often.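 Interpretation: 100, growth as untreated; towards 0, rising growth inhibition; 0, no net growth; 0 to -100, cell death. Compounds scoring below 10 were considered active.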 A number with no mark means an inactive call. Active and inactive are the calls of the source.

Tests used:
Experiment in all cases: NCI-60 one-dose screen, 48 h (100 = growth as untreated, 0 = no growth, -100 = all killed)
Settings in all cases: 10 µM unless noted
[1] = test system: RPMI-8226 leukemia
[2] = test system: OVCAR-8 ovarian
[3] = test system: OVCAR-5 ovarian
[4] = test system: OVCAR-4 ovarian
[5] = test system: SK-OV-3 ovarian
[6] = test system: OVCAR-3 ovarian
[7] = test system: HS 578T breast
[8] = test system: NCI/ADR-RES ovarian
[9] = test system: IGROV1 ovarian
[10] = test system: T-47D breast

Compound	growth [1]	growth [2]	growth [3]	growth [4]	growth [5]	growth [6]	growth [7]	growth [8]	growth [9]	growth [10]
O=C(O)C(=O)O	94.4%	75.8%	56.8%	99.8%	95.7%	114%	100%	-36.5% (active)	–	–
CC12CCCCC1C(C(N)=O)C(=O)O2 (configuration not stated)	106%	102%	112%	101%	107%	–	110%	102%	119%	114%
Clc1ccc([C@@H]2C[C@@H]3Cc4cc(Br)c5ccccc5c4N2O3)c(Cl)c1	89.3%	98.3%	101%	84.7%	79.5%	41.6%	92.3%	55.5%	79.4%	96.9%
O=C(Nc1ccc(Oc2ccc(NC(=O)Nc3ccc([N+](=O)[O-])cc3)cc2)cc1)Nc1ccc([N+](=O)[O-])cc1	-53.5% (active)	10.1%	6.63% (active)	34.5%	12.8%	8.26% (active)	23.3%	8.82% (active)	-13.2% (active)	1.54% (active)
COc1ccc2c(c1)[nH]c(=O)c1c3cc(OC)c(OC)cc3cn21	-72.3% (active)	16%	49.4%	44.2%	40.2%	–	–	14.8%	-9.03% (active)	74.1%
Cn1cc(-c2csc(-c3cn(C)c4ncccc34)n2)c2cc(F)cnc21	70.1%	80.8%	91.3%	93.5%	107%	108%	–	46.9%	84%	52.2%
NC(=O)SCC(=O)Nc1ccccc1-c1ccccc1	99.8%	111%	104%	111%	131%	–	–	106%	133%	132%
NC(N)=NC(N)=NCCCc1ccccc1	62.6% [100 µM]	71.1% [100 µM]	76.3% [100 µM]	70% [100 µM]	67.7% [100 µM]	56.9% [100 µM]	–	81.2% [100 µM]	53.1% [100 µM]	53.7% [100 µM]
CCN(CC)CCCNCCCNc1cc(OC)cc2cccnc12	81.3%	88.8%	94.5%	-62.3% (active)	111%	32.8%	94.9%	93.2%	73.9%	64.7%
COc1cc(/C=C2\CCC/C(=C\c3ccc(OCC4CO4)c(OC)c3)C2=O)ccc1OCC1CO1 (configuration not stated)	-2.29% (active)	0.499% (active)	86%	47.1%	20.1%	-22.8% (active)	23.4%	56.8%	-12.6% (active)	46.3%
CC(C)[O-].CC(C)[O-].CN(CCN(C)Cc1cc(F)cc(F)c1[O-])Cc1cc(F)cc(F)c1[O-].[Ti+4]	32.9%	10.6%	12.4%	14%	16.4%	4.78% (active)	-16% (active)	11.2%	-42.2% (active)	9.18% (active)
O=Cc1c[nH]c2ccc(NC(=O)OCc3ccccc3)cc12	93%	103%	97.5%	104%	97.6%	123%	252%	96.3%	32.4%	84.2%
CCC(C)(C)C(=O)O[C@H]1C[C@@H](C)C=C2C=C[C@H](C)[C@H](CC[C@@H]3C[C@@H](O)CC(=O)O3)[C@H]21	62.7%	48%	87.1%	86.6%	70%	85.7%	42.4%	25.5%	28.8%	92.1%
O=C1c2nsnc2C(=O)c2c(F)c(F)c(F)c(F)c21	-1.71% (active)	-38.6% (active)	-73.8% (active)	-99.5% (active)	32.4%	-90.1% (active)	–	-17.1% (active)	-22.9% (active)	-38.9% (active)
COc1ccc2c(c1)nc(N)c1c3cc(OC)c(OC)cc3cn21	42.8%	40.9%	62.5%	69.8%	43.9%	37.6%	–	33.9%	65.4%	64%
Cn1cc(-c2csc(-c3c[nH]c4ncccc34)n2)c2cc(F)cnc21	70.3%	77.5%	87.1%	62.4%	81.8%	87.8%	–	63%	66.5%	43.7%
CCCCc1nc(Cl)c(CO)n1Cc1ccc(-c2ccccc2-c2nn[nH]n2)cc1	115%	103%	101%	109%	106%	111%	110%	105%	104%	110%
Cc1cc(Cl)ccc1Nc1nc(C(F)(F)F)ccc1C(=O)NCC(=O)N/N=C/c1c(Cl)cccc1Cl	-20.6% (active)	73.4%	87.8%	86.4%	88.5%	–	–	77%	35.4%	51.9%
COc1ccc2c(c1)nc(N)c1c3ccccc3cn21	80.3%	87.8%	113%	95.6%	85.6%	79.3%	–	69.1%	73.1%	70.7%
COc1ccc(/C(=C2\O[C@@H]([C@H](O)CO)[C@H]3OC(C)(C)O[C@@H]23)c2cc(OC)c(OC)c(OC)c2)cc1O	73.3%	107%	90%	104%	106%	97.4%	–	24.5%	100%	102%
COc1ccc(-c2c3c(nn2-c2ccc(N)cc2)CCc2cnoc2-3)cc1OC	60%	65%	94.1%	102%	124%	83.1%	–	77.6%	97.6%	97%
OC(CCC(O)(c1ccccc1)c1ccccc1)(c1ccccc1)c1ccccc1	35.5%	84.7%	97.2%	99.4%	103%	–	75.1%	68.9%	90.7%	–
Cc1cc2cn3c4cccnc4[nH]c(=O)c3c2cc1C	-5.48% (active)	-46.1% (active)	92.9%	47.9%	81%	29.5%	–	9.65% (active)	65%	-21.3% (active)
CCN(CC)c1ccc(CN(CC(=O)c2ccc(Cl)c(Cl)c2)Cc2ccccc2)cc1	101%	100%	104%	105%	90%	99.2%	103%	105%	107%	85.5%
Cn1cc(-c2csc(-c3cn(C)c4ncccc34)n2)c2cccnc21	87.5%	93.7%	90.2%	100%	123%	112%	–	91.1%	111%	101%
COc1cc(C(=O)/C=C/c2cccnc2Nc2ccccc2)cc(OC)c1OC	-40.3% (active)	-31.3% (active)	-71.2% (active)	-92.4% (active)	-3.48% (active)	-98.5% (active)	24.2%	13.4%	-38.2% (active)	-39.8% (active)
CSc1nc2c(c(=O)n1C)C(c1ccccc1)C1=C(N2)/C(=C/c2ccccc2)CCC1 (configuration not stated)	39.5%	63.7%	113%	68.3%	107%	52.8%	61%	38.3%	47.2%	57%
Cn1[nH]cc(/C=N/C(N)=O)c1=O	105%	105%	102%	106%	110%	–	109%	108%	124%	104%
c1ccc2c(c1)[nH]c1c2cc[n+]2cc3c(cc12)CCCC3	32.6%	10.7%	48.1%	38.9%	23.4%	20.9%	–	97.7%	66.4%	-13.8% (active)
